Shown are actives, neighbours in structure and some others; about 0.24% of the full set was active somewhere.
Bcl-W Bim block: inhibitors of Bim-Bcl-W interaction, human; Q92843; bead-based flow cytometry, Bim peptide-Bcl-W binding; inhibition, % at 10 µM; 0.02% of 190,000 active;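 also: higher means less fluorescent Bim peptide bound to Bcl-W beads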
Bim-Bcl-2: disrupts Bim peptide binding to human Bcl-2; P10415; Bead-based flow cytometry, Bim peptide-Bcl-2 binding; inhibition, % at 10 µM; 0.06% of 190,000 active; AID 950; in the data active = inhibition above about 40%
Bim-Bfl-1: human Bim-Bfl-1 interaction inhibition; Bead-based flow cytometry, Bim-Bfl-1 binding inhibition; inhibition, % at 10 µM; 0.12% of 190,000 active
Bim-Bcl-B: disrupts Bim peptide binding to human Bcl-B | 0.073% of 190,000 active | inhibition, % at 10 µM | AID 951 | bead-based flow cytometry
Target sequence (Q9HD36 whole entry, looked up): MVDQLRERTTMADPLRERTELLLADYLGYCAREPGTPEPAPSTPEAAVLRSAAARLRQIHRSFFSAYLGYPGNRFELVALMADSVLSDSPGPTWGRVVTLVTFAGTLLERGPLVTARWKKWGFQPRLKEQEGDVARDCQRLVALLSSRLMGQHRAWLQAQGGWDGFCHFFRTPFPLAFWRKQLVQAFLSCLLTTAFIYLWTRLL
Bim-Bcl-XL: inhibitors of Bim-Bcl-XL interaction, human. Bim peptide-Bcl-XL binding, bead flow cytometry, fluorescence. inhibition, % at 10 µM. 0.04% of 190,000 active
Target sequence (Q07817 whole entry, looked up): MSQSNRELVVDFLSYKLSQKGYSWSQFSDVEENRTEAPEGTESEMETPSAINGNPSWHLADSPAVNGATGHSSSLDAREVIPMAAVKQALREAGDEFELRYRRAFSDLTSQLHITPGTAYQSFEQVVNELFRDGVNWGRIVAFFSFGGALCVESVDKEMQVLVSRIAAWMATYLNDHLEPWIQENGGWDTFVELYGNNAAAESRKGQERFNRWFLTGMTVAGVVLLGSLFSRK
PKD1 inh: PKD1 (human) kinase inhibition. PKD1 kinase fluorescence polarization assay. inhibition, % (test concentration not listed). 0.056% of 200,000 active. AID 797; in the data active = inhibition above about 50%
Hits are given with their value; – = inactive; · = not tested or not shown. Rule as the data show it, unless noted: active = inhibition above about 40%.

SMILES	Bcl-W Bim block	Bim-Bcl-2	Bim-Bfl-1	Bim-Bcl-B	Bim-Bcl-XL	PKD1 inh
CCOc1ccc(CNc2ccc(N3CCCC3)cc2)cc1	–	–	42.0	–	–	–
CCOc1ncccc1C(=O)OC(C)C(=O)Nc1ccc(CC)cc1 (centres undefined)	–	50	–	55	–	–
CC1Nc2ccccc2C(=O)N1NS(=O)(=O)c1ccccc1 (centres undefined)	–	–	43	–	42	–
CSc1n[nH]c2nc3c(c(=O)n12)C1(CCCC1)Cc1ccccc1-3	–	–	44	–	40	–
Cc1nc2scc(-c3ccccc3)c2c(=O)n1N=C1C=CC(=O)C=C1	–	–	40	–	–	–
CCN1/C(=C/C=C/c2oc3ccc4ccccc4c3[n+]2CC)Oc2ccc3ccccc3c21	–	–	–	–	45	–
N=C1C(c2nc3ccccc3s2)=C(O)CN1Cc1ccccc1	–	85	68	83	–	–
O=C(NNC1=Nc2cccc3cccc1c23)c1ccc(Br)cc1	–	–	–	–	–	50
O=C1N/C(=C/c2cccn2-c2ccccc2)C(=O)N1Cc1ccc(F)cc1	–	–	42	–	–	–
N#C/C(=N\Nc1ccc(Cl)cc1)C(=O)c1ccccc1	–	–	–	–	–	–
Cc1ccc(Nc2nc(CSc3nnc(-c4cccnc4)n3-c3ccccc3C)cs2)cc1	–	–	42	–	–	–
CC1CCN(C2(O)C(=O)Nc3ccc(Br)cc32)CC1 (centres undefined)	–	47	–	57	63	–
c1ccc(Nc2cccc(Nc3ccccc3)n2)cc1	47	–	68	–	–	–
COc1ccc(NC(=O)/C(Cl)=C(/Cl)S(=O)Cc2ccc(Cl)cc2)cn1 (centres undefined)	–	–	40	–	–	–
Cc1cc(C)c(S(=O)(=O)/N=C2/C=C(SCC(=O)O)C(=O)c3ccccc32)cc1C	–	–	56.0	–	–	–
CC(=O)NC1=C(NC2CCS(=O)(=O)C2)C(=O)c2ccccc2C1=O (centres undefined)	–	–	41.0	–	–	–
O=C(CSc1nnc(-c2ccco2)o1)N1c2ccccc2CCc2ccccc21	–	–	–	–	–	–
O=C(OCc1nc2ccccc2[nH]1)C12CC3CC(CC(C3)C1)C2	–	–	–	42	–	–
O=C(O)CC/C(=C\c1ccccc1[N+](=O)[O-])c1nc2ccccc2s1	–	–	–	–	–	–
CNc1ccc(Br)cc(C(=O)/C=C/c2cccc(OC)c2)c1=O	–	–	–	–	–	–
CCOc1ncccc1C(=O)Nc1ccc(F)cc1	–	–	–	–	–	–
CCCN=C1N/C(=C\c2ccco2)C(=O)N1c1ccccc1	–	–	–	–	–	–
O=C(c1ccco1)N1CCN(c2nnc(-c3ccccc3)c3ccccc23)CC1	–	–	–	–	–	–
CN(CCO)c1cnccn1	–	–	–	–	–	–
CNC(=S)N/N=C/C1=CCC2CC1C2(C)C (centres undefined)	–	69	52	65	–	–
SMILES	Bcl-W Bim block	Bim-Bcl-2	Bim-Bfl-1	Bim-Bcl-B	Bim-Bcl-XL	PKD1 inh
COc1ccc2[nH]c(=O)c(CN(Cc3cccs3)C(=S)Nc3ccccc3)cc2c1	–	–	–	–	–	–
COc1cc(CNc2ccc(N3CCCC3)cc2)cc(Cl)c1OC	–	–	48.0	–	–	–
O=C(NNc1ccc(O)cc1)c1ccc(Br)cc1	–	–	–	–	–	–
O=C(OCc1cnc(Cl)s1)c1cccc(Cl)c1Cl	–	76	51	70	–	–
CC1Cc2ccccc2N1C(=O)c1ccc(N2CCCC2)c([N+](=O)[O-])c1 (centres undefined)	–	56.0	–	72.0	–	–
Cc1ccc(N(C(=O)Cn2nnc(-c3ccccc3)n2)C(C(=O)NC2CCCCC2)c2ccccn2)cc1C (centres undefined)	–	–	–	–	–	–
COc1ccc(/C=C/C(=O)OCC(=O)Nc2ccc(Cl)c(S(=O)(=O)N(C)C)c2)cc1OC	–	–	–	–	–	–
Cc1nn(C(=O)c2cc3sccc3[nH]2)c(C)c1C	–	–	–	–	–	–
COc1ccccc1NC(=O)c1ccc(CSc2ncccn2)cc1	–	–	–	–	–	–
CCOc1cc(CNc2ccc(N3CCCC3)cc2)cc(Cl)c1OC	–	–	–	–	–	–
Cc1ccc(C(=O)N/N=C2/NC(=O)CC(C(=O)Nc3ccccc3)S2)cc1 (centres undefined)	–	–	–	–	40	–
CCCC1(C)NC(=O)c2ccccc2O1 (centres undefined)	–	–	–	–	–	–
COc1ccc(N(C(=O)c2cc3ccccc3oc2=O)C2C=CS(=O)(=O)C2)cc1 (centres undefined)	–	–	–	–	–	–
Cc1c(NC(=O)/C=C/c2ccc(S(=O)(=O)N3CCOCC3)cc2)c(=O)n(-c2ccccc2)n1C	–	–	–	–	–	–
COC(=O)/C(=C/c1c[nH]c2ccccc12)NC(C)=O	–	–	–	–	–	–
COc1cc(/C=C2\CC/C(=C\c3cc(OC)c(OC)c(OC)c3)C2=O)cc(OC)c1OC	–	–	–	–	–	–
O=C1Nc2ccc([N+](=O)[O-])cc2C1(O)N1CCCCCC1 (centres undefined)	–	–	–	–	–	–
CC(=O)c1cnc(N(C)C)s1	–	–	–	–	–	–
Cc1cccc(C)c1Nc1nnc(SC(C)C(=O)Nc2c(C)n(C)n(-c3ccccc3)c2=O)s1 (centres undefined)	–	–	–	–	–	–
O=c1[nH]c(=O)c2nnc(N/N=C\c3ccc(O)cc3)nc2[nH]1	–	–	–	–	44.0	–
COC(=O)CSc1nn(-c2ccc(F)cc2)c(=S)s1	–	–	–	–	–	–
CNC(=O)/C(C#N)=C/c1ccc(-c2ccccc2[N+](=O)[O-])o1	–	–	–	–	–	–
O=C1c2ccccc2C(=O)c2c1cccc2N1CCCC1	–	–	–	–	–	–
CSc1cccc(NC(=O)CSc2nc3ccccc3o2)c1	–	–	–	–	–	–
S=C(NCCc1ccccc1)NCCc1ccccc1	–	–	44.0	–	–	–
SMILES	Bcl-W Bim block	Bim-Bcl-2	Bim-Bfl-1	Bim-Bcl-B	Bim-Bcl-XL	PKD1 inh
O=C(Cn1cnc2c(nnn2Cc2ccccc2F)c1=O)NCc1ccco1	–	–	–	–	–	–
COC(=O)c1cc2occc2n1Cc1c(F)cccc1Cl	–	–	–	–	–	–
COc1ccc(CN(C)CC(=O)NC(C)c2ccccc2)c(OC)c1 (centres undefined)	–	62	56	60	–	–
COc1ccccc1-n1c(-c2cc(-c3ccc(F)cc3)n[nH]2)n[nH]c1=S	47.0	44.0	–	–	–	–
CCN(CC)C(=O)c1c(Cl)nc(C)c([N+](=O)[O-])c1C	–	–	–	–	–	–
Cc1ccccc1-n1c(SCc2csc(Nc3ccccc3)n2)nnc1-c1cccnc1	–	–	–	–	–	–
Cc1c(C(=O)Oc2ccc(-c3cnc4ccccc4n3)cc2)cccc1[N+](=O)[O-]	–	–	40.0	–	–	–
